# From the supplement of paper PMC12645437, “Orthogonal IMiD-Degron Pairs Induce Selective Protein Degradation in Cells” (ACS Chemical Biology, 2025)
# Whole data set: some 8,300 sequences, median “log2 fold change of degron read counts, EGFP-low vs EGFP+ sorted cells (limma voom), compound-induced degradation” near -1.1, cut for the highest 2% near 3.2. This is one part of a sample in which the highest values are shown more often than they occur.
# T1: CRBN, Q96SW2
# T1 chain: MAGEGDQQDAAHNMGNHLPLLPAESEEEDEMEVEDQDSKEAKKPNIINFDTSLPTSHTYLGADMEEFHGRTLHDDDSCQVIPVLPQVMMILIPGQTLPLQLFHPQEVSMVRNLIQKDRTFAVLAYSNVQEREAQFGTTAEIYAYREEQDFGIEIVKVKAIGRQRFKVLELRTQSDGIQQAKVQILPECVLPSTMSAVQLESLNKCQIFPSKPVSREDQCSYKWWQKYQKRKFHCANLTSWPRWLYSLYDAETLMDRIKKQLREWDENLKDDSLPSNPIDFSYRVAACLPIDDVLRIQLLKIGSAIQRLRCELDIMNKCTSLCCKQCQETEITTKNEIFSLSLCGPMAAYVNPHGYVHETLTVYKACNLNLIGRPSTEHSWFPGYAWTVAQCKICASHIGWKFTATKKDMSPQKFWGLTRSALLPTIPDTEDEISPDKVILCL
# Target: T1, CRBN, Q96SW2
# Assay: log2 fold change of degron read counts, EGFP-low vs EGFP+ sorted cells (limma voom), compound-induced degradation; higher = more compound-induced degradation of the degron-EGFP fusion; degrons are variants of IKZF1/3 zinc finger 2; compound dose not given here
# Details: Jurkat, 18 h
# Method: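 Pooled library of 8380 IKZF3 ZF2 degron mutants (positions 146-167 varied within the IKZF3 130-189 degron; only the varied core is printed, flanks not printed) fused to EGFP with IRES-mCherry, lentivirally expressed in Jurkat cells. mCherry+ cells were treated with one IMiD compound for 18 h (dose not stated) and FACS-sorted into EGFP-low and EGFP+ populations. Degron sequences were counted by NGS, and log2FC (EGFP-low vs EGFP+) was estimated by limma voom over 3 biological replicates.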
# [1] = compound: compound 19 (5-tert-butyl-thalidomide)
# [2] = compound: compound 22 (5-morpholino-thalidomide)
# [3] = compound: compound 33 (diphenyl IMiD analogue)
# 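Note: pooled lentiviral library of zinc finger degron-EGFP fusions in mCherry-positive Jurkat cells, FACS-sorted after compound exposure, with degron abundance counted by next-generation sequencing.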
Sequence,log2 fold change of degron read counts [1],log2 fold change of degron read counts [2],log2 fold change of degron read counts [3],log2 fold change of degron read counts (compound: thalidomide)
"FFCPICGHDFTQKGNLLRHIKL [46F_47F_49P_50I_52G_53H_54D_55F_67L_, Q9UKT9]",-2.5,-3.06,-2.39,-2.25
"FLCEICGAYFTQKGNLLRHIKL [46F_47L_49E_50I_52G_53A_54Y_55F_67L_, Q9UKT9]",0.402,-0.763,0.888,1.03
"FSCNICGAPFTQKGNLLRHIKL [46F_47S_49N_50I_52G_53A_54P_55F_67L_, Q9UKT9]",2.52,2.26,1.18,1.71
"FDCNICGAPFTQKGNLLRHIKL [46F_47D_49N_50I_52G_53A_54P_55F_67L_, Q9UKT9]",0.00765,0.55,-0.25,0.701
"FHCNICGAPFTQKGNLLRHIKL [46F_47H_49N_50I_52G_53A_54P_55F_67L_, Q9UKT9]",3.64,3.01,1.94,1.11
"FACNICGAPFTQKGNLLRHIKL [46F_47A_49N_50I_52G_53A_54P_55F_67L_, Q9UKT9]",3,2.25,0.28,1.19
"FMCNICGAPFTQKGNLLRHIKL [46F_47M_49N_50I_52G_53A_54P_55F_67L_, Q9UKT9]",2.52,3.05,3.24,2.42
"FQCNICGAPFTQKGNLLRHIKL [46F_47Q_49N_50I_52G_53A_54P_55F_67L_, Q9UKT9]",2.35,3.09,1.74,3.71
"FHCNQCGAPFTQKGNLLRHIKL [46F_47H_49N_50Q_52G_53A_54P_55F_67L_, Q9UKT9]",-0.273,-1.39,-1.33,-1.72
"FKCNICGAPFTQKGNLLRHIKL [46F_47K_49N_50I_52G_53A_54P_55F_67L_, Q9UKT9]",1.75,0.553,-1.66,1.84
"FFCNICGAPFTQKGNLLRHIKL [46F_47F_49N_50I_52G_53A_54P_55F_67L_, Q9UKT9]",3.82,3.29,1.81,0.893
"FWCEICGRFFTQKGNLLRHIKL [46F_47W_49E_50I_52G_53R_54F_55F_67L_, Q9UKT9]",1.04,1.16,0.269,-0.94
"FVCNQCGHRFTQKGNLLRHIKL [46F_47V_49N_50Q_52G_53H_54R_55F_67L_, Q9UKT9]",-2.83,-3,-2.59,-2.33
"FWCPICGHTFTQKGNLLRHIKL [46F_47W_49P_50I_52G_53H_54T_55F_67L_, Q9UKT9]",-1.68,-1.6,-1.41,-2.18
"FVCEQCGADFTQKGNLLRHIKL [46F_47V_49E_50Q_52G_53A_54D_55F_67L_, Q9UKT9]",-3.51,-2.64,-2.37,-2.14
"FCCNICGAKFTQKGNLLRHIKL [46F_47C_49N_50I_52G_53A_54K_55F_67L_, Q9UKT9]",1.13,0.951,-1.32,1.19
"FKCPICGRAFTQKGNLLRHIKL [46F_47K_49P_50I_52G_53R_54A_55F_67L_, Q9UKT9]",-2.37,-1.6,-2.65,-0.307
"FNCEVCGAAFTQKGNLLRHIKL [46F_47N_49E_50V_52G_53A_54A_55F_67L_, Q9UKT9]",3.07,1.6,0.0337,0.576
"FMCEVCGAAFTQKGNLLRHIKL [46F_47M_49E_50V_52G_53A_54A_55F_67L_, Q9UKT9]",2.23,2.48,2.75,2.28
"FCCEVCGAAFTQKGNLLRHIKL [46F_47C_49E_50V_52G_53A_54A_55F_67L_, Q9UKT9]",3.57,2.96,2.1,2.35
"FYCEVCGAAFTQKGNLLRHIKL [46F_47Y_49E_50V_52G_53A_54A_55F_67L_, Q9UKT9]",3.87,3.7,2.98,1.8
"FWCEVCGAAFTQKGNLLRHIKL [46F_47W_49E_50V_52G_53A_54A_55F_67L_, Q9UKT9]",3.39,3.9,2.77,1.54
"FQCEVCGAAFTQKGNLLRHIKL [46F_47Q_49E_50V_52G_53A_54A_55F_67L_, Q9UKT9]",2.72,3.34,2.22,3.65
"FCCNVCGAAFTQKGNLLRHIKL [46F_47C_49N_50V_52G_53A_54A_55F_67L_, Q9UKT9]",0.855,0.945,0.918,0.447
"FYCPVCGAAFTQKGNLLRHIKL [46F_47Y_49P_50V_52G_53A_54A_55F_67L_, Q9UKT9]",2.93,2.85,2.36,0.969
"FGCEVCGAAFTQKGNLLRHIKL [46F_47G_49E_50V_52G_53A_54A_55F_67L_, Q9UKT9]",2.88,2.24,1.96,1.02
"FHCEVCGAAFTQKGNLLRHIKL [46F_47H_49E_50V_52G_53A_54A_55F_67L_, Q9UKT9]",3.08,2.89,1.84,0.737
"FWCNVCGAAFTQKGNLLRHIKL [46F_47W_49N_50V_52G_53A_54A_55F_67L_, Q9UKT9]",1.25,2.85,1.15,-0.34
"FYCNVCGAAFTQKGNLLRHIKL [46F_47Y_49N_50V_52G_53A_54A_55F_67L_, Q9UKT9]",1.57,2.01,1.33,-0.954
